Experimental data taken from PubChem BioAssay AID488984 (The Scripps Research Institute Molecular Screening Center, 2010).
Activity calls are given as the source filed them. Cut-off read from the data, not from the text of the source: active = inhibition above about 55%; inactive = the rest.

Tested on: SARS coronavirus 3C-like protease (3CLpro, nsp5)
Assay: blockers of SARS 3CLpro activity – biochemical, fluorescence, set 2, late-stage follow-up (AID 488984)
Conditions: recombinant 3CLpro, fluorogenic peptide cleavage; at 100 µM; stronger effect = higher value

Compound	inhibition
CC(C)(C)NC(=O)C(c1ccsc1)N(C(=O)c1ccc(C(F)(F)F)nc1)c1ccc(OCF)cc1 (centres undefined)	21.3% (inactive)
CC(C)(C)NC(=O)C(c1ccsc1)N(C(=O)c1ccc(C#N)cc1)c1ccc(C(C)(C)C)cc1 (centres undefined)	22.7% (inactive)
CC(C)(C)NC(=O)C(c1ccsc1)N(C(=O)Cn1cnc2ccccc21)c1ccc(N)cc1 (centres undefined)	12.6% (inactive)
CC(C)(C)NC(=O)C(c1cccnc1)N(C(=O)c1ccc(C(F)(F)F)nc1)c1ccc(C(C)(C)C)cc1 (centres undefined)	8.39% (inactive)
CC(C)(C)NC(=O)C(c1cccnc1)N(C(=O)c1ccco1)c1ccc(C(C)(C)C)cc1 (centres undefined)	102% (active)
CC(C)c1ccc(N(C(=O)c2ccc(C(F)(F)F)nc2)C(C(=O)NC(C)(C)C)c2cccnc2)cc1 (centres undefined)	-15.3% (inactive)
CC(=O)Nc1ccc(N(C(=O)Cn2c(C)nc3ccccc32)C(C(=O)NC(C)(C)C)c2ccsc2)cc1 (centres undefined)	2.27% (inactive)
Cc1nc2ccccc2n1CC(=O)N(c1ccc(N)cc1)C(C(=O)NC(C)(C)C)c1ccsc1 (centres undefined)	1.01% (inactive)
CC(C)(C)NC(=O)C(c1cccnc1)N(C(=O)c1ccc(C(F)(F)F)nc1)c1ccc(F)cc1 (centres undefined)	10.5% (inactive)
CC(C)(C)NC(=O)C(c1cccnc1)N(C(=O)c1cccc2c1CCCC2)c1ccc(F)cc1 (centres undefined)	12% (inactive)
CC(C)c1ccc(N(C(=O)Cc2cccc3ccccc23)C(C(=O)NC(C)(C)C)c2ccsc2)cc1 (centres undefined)	8.43% (inactive)
CC(C)(C)NC(=O)C(c1ccsc1)N(C(=O)Cc1cccc2ccccc12)c1ccc(C(C)(C)C)cc1 (centres undefined)	22.3% (inactive)
CC(C)(C)NC(=O)C(c1ccsc1)N(C(=O)c1cccc2c1CCCC2)c1ccc(OCF)cc1 (centres undefined)	12.6% (inactive)
CC(C)c1ccc(N(C(=O)c2ccc(C#N)cc2)C(C(=O)NC(C)(C)C)c2ccsc2)cc1 (centres undefined)	-5.45% (inactive)
CC(C)(C)NC(=O)C(c1ccsc1)N(C(=O)Cc1cccc2ccccc12)c1ccc(F)cc1 (centres undefined)	19.2% (inactive)
CC(C)(C)NC(=O)C(c1ccsc1)N(C(=O)Cn1cnc2ccccc21)c1ccc(NS(C)(=O)=O)cc1 (centres undefined)	38% (inactive)
CC(C)c1ccc(N(C(=O)Cc2cccnc2)C(C(=O)NC(C)(C)C)c2ccsc2)cc1 (centres undefined)	7.95% (inactive)

Compound	inhibition
CC(C)C(=O)Nc1ccc(N(C(=O)Cn2cnc3ccccc32)C(C(=O)NC(C)(C)C)c2ccsc2)cc1 (centres undefined)	59.8% (active)
CCC(=O)Nc1ccc(N(C(=O)Cn2ccnc2C)C(C(=O)NC(C)(C)C)c2ccsc2)cc1 (centres undefined)	5.34% (inactive)
CC(C)(C)NC(=O)C(c1cccnc1)N(C(=O)Cc1cccnc1)c1ccc(OCF)cc1 (centres undefined)	18.7% (inactive)
CC(C)(C)NC(=O)C(c1cccnc1)N(C(=O)Cc1cccc2ccccc12)c1ccc(F)cc1 (centres undefined)	-7.86% (inactive)
CC(C)c1ccc(N(C(=O)c2n[nH]c3ccccc23)C(C(=O)NC(C)(C)C)c2cccnc2)cc1 (centres undefined)	13.2% (inactive)
CC(C)(C)NC(=O)C(c1cccnc1)N(C(=O)c1n[nH]c2ccccc12)C1CC1 (centres undefined)	9.27% (inactive)
CC(C)(C)NC(=O)C(c1ccsc1)N(C(=O)c1n[nH]c2ccccc12)C1CC1 (centres undefined)	13% (inactive)
CC(C)c1ccc(N(C(=O)Cc2c[nH]c3ccccc23)C(C(=O)NC(C)(C)C)c2cccnc2)cc1 (centres undefined)	3.78% (inactive)
CC(C)(C)NC(=O)C(c1ccsc1)N(C(=O)c1ccc(C#N)cc1)c1ccc(F)cc1 (centres undefined)	17.4% (inactive)
Cc1nccn1CC(=O)N(c1ccc(NC(=O)C(C)C)cc1)C(C(=O)NC(C)(C)C)c1ccsc1 (centres undefined)	7.94% (inactive)
CC(C)(C)NC(=O)C(c1ccsc1)N(C(=O)c1ccco1)c1ccc(C(C)(C)C)cc1 (centres undefined)	19.5% (inactive)
CC(C)(C)NC(=O)C(c1ccsc1)N(C(=O)c1ccc(C(F)(F)F)nc1)c1ccc(F)cc1 (centres undefined)	9.21% (inactive)
CC(C)(C)NC(=O)C(c1cccnc1)N(C(=O)c1ccco1)C1CC1 (centres undefined)	-1.64% (inactive)
CC(C)(C)NC(=O)C(c1ccsc1)N(C(=O)Cn1cnc2ccccc21)c1ccc(C(C)(C)C)cc1 (centres undefined)	1.78% (inactive)
CC(C)(C)NC(=O)C(c1ccsc1)N(C(=O)Cn1nnc2ccccc21)c1ccc(NS(C)(=O)=O)cc1 (centres undefined)	89.5% (active)
CC(C)(C)NC(=O)C(c1cccnc1)N(C(=O)c1ccc(C#N)cc1)C1CC1 (centres undefined)	-4.03% (inactive)
CC(C)(C)NC(=O)C(c1ccsc1)N(C(=O)c1ccc(C#N)cc1)C1CC1 (centres undefined)	11.2% (inactive)
